Each structure is given as a SMILES string. Results filed as inconclusive are left out. Calls of active or inactive are those of the source. Rule for the calls, unless noted: active = hit-call score of the fitted dose curve at least 0.9, where 1 is the maximum; inactive = score below 0.9.

29 compounds from PubChem BioAssay (EPA / NIEHS) can be followed below.

Assay [1] can be described thus: CCTE_Shafer_MEA_acute_spike_number: CCTE's Neural Acute Assay for Total Number of Spikes, Shafer Lab (AID 2284008).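 For AC50: curve fitted for decrease in spike count so AC50 reflects inhibitors.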 In a few lines:
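Rat primary cortical neurons on 48-well MEA plates, DIV 13 or 15, at 37 C. 40 min baseline then 40 min with compound (0.03-40 uM); spikes detected at 8x rms noise, expressed as percent change from baseline.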

Assay [2] is described as follows: CCTE_Harrill_HTTr_Viability_MCF7: CCTE's 6-hour Cell Viability Assessment for the High-Throughput Transcriptomics (HTTr) Platform, in MCF-7 cells cultured in DMEM + 10% fetal bovine serum, Harrill Lab (AID 2284010). In a few lines: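 MCF-7 cells in DMEM + 10% FBS, 384-well, exposed 6 h to an eight-point dilution series. Membrane integrity scored by high-content imaging of propidium iodide exclusion; bidirectional fit versus DMSO.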

Assay [3] in a line: CCTE_Harrill_HTTr_Apoptosis_MCF7: CCTE's 6-hour Apoptosis Assessment for the High-Throughput Transcriptomics (HTTr) Platform, in MCF-7 cells cultured in DMEM + 10% fetal bovine serum, Harrill Lab (AID 2284011). In a few lines: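 MCF-7 cells in DMEM + 10% FBS exposed 6 h to chemicals over an eight-point dilution series. Caspase-3/7 activation imaged by high-content CellEvent Green staining; fitted bidirectionally versus DMSO.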

A short description of assay [4]: CCTE_Shafer_MEA_acute_burst_number: CCTE's Neural Acute Assay for Single-Electrode Bursts, Shafer Lab (AID 2284013). Summed up: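 Rat cortical cultures, DIV 13/15; 40 min baseline, then 40 min with compound 0.03-40 uM, 37 C. Spikes: 300-5000 Hz band-pass, threshold 8x rms noise. Readout = % change in single-electrode bursts vs baseline, loss-of-signal fit.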
Assay [5] is described as follows: CCTE_Shafer_MEA_acute_burst_duration_mean: CCTE's Neural Acute Assay for Mean Burst Duration, Shafer Lab (AID 2284014).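 Note: hits are decreases in mean burst duration relative to DMSO controls.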 In a few lines: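 Primary rat cortical neurons on 16-electrode MEA wells, treated on DIV 13 or 15 with compound (0.03-40 uM; ≥3 wells each). 40-min baseline and 40-min exposure recordings at 37 C; percent change in mean burst duration per well versus DMSO.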

Assay [6] is described as follows: CCTE_Shafer_MEA_acute_per_burst_spike_number_mean: CCTE's Neural Acute Assay for Average Number of Spikes Per Burst, Shafer Lab (AID 2284015).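 Note: hits are decreases in mean spikes per burst versus baseline.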 Summed up: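 Rat primary cortical neurons on 48-well MEAs (DIV 13 or 15) were treated with 0.03-40 uM compound at 37 C. Mean spikes per burst over 40 min were recorded before and after exposure and expressed as percent change from baseline, relative to DMSO.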

The nature of assay [7]: CCTE_Shafer_MEA_acute_interburst_interval_mean: CCTE's Neural Acute Assay for Mean Interburst Interval, Shafer Lab (AID 2284016).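 Note: percent change of mean interburst interval versus each well's own pre-dose baseline; curves fitted for decrease in interburst interval relative to DMSO.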 In a few lines:
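Rat primary cortical neurons on 48-well MEAs at DIV 13 or 15 were exposed acutely to 0.03-40 uM. Spikes detected at 8x rms noise, 37 C. Mean interburst interval from 40 min recordings expressed as percent change from 40 min pre-treatment baseline.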

Assay [8] in a line: CCTE_Shafer_MEA_acute_burst_percentage_std: CCTE's Neural Acute Assay for Standard Deviation of Burst Percentage, Shafer Lab (AID 2284018).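 Note: fitted in the negative direction so actives lower burst percentage SD.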 In a few lines: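 Primary rat cortical neurons on 16-electrode MEA wells were recorded 40 min at baseline (DIV 13 or 15), then 40 min after compound (0.03-40 uM), at 37 C. Well value is SD across electrodes of spikes-in-bursts/total spikes; endpoint is percent change, DMSO-referenced.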

A short description of assay [9]: CCTE_Shafer_MEA_acute_per_network_burst_spike_number_mean: CCTE's Neural Acute Assay for Average Number of Spikes in a Network Burst, Shafer Lab (AID 2284019).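 For AC50: curve fitted for loss of signal so actives reduce spikes per network burst.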 In a few lines:
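Primary rat cortical neurons on 16-electrode MEA wells, DIV 13 or 15, 37 C; 40-min baseline then 40-min recording with compound (0.03-40 uM). Spikes per network burst (total spikes/number of bursts) expressed as percent change from baseline, DMSO reference.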

Assay [10] can be described thus: CCTE_Shafer_MEA_acute_per_network_burst_spike_number_std: CCTE's Neural Acute Assay for Standard Deviation of Number of Spikes in a Network Burst, Shafer Lab (AID 2284020).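 Note: fitted for decrease in spike-number SD versus DMSO so actives lower it.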 Summed up: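 Primary rat cortical neurons on 48-well MEAs (16 electrodes/well) recorded at DIV 13 or 15: 40-min baseline, then 40 min with compound (0.03-40 uM), 37 C. Value is percent change in SD of spikes per network burst, relative to DMSO.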

Assay [11] is described as follows: CCTE_Shafer_MEA_acute_per_network_burst_electrodes_number_mean: CCTE's Neural Acute Assay for Mean Number of Electrodes in a Network Burst, Shafer Lab (AID 2284021).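 Note: curves fitted for decreases only so hits reduce electrodes per burst.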 In a few lines:
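Rat primary cortical neurons on 48-well MEAs, DIV 13 or 15, were treated at 0.03-40 uM. Spikes were detected at 8x rms noise and recorded at 37 C. The mean electrodes per network burst in a 40 min exposure recording was expressed as percent change from a 40 min baseline.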

Assay [12] is described as follows: CCTE_Shafer_MEA_acute_network_burst_percentage: CCTE's Neural Acute Assay for Percentage of Network Bursts, Shafer Lab (AID 2284022).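 Note: curves fitted for loss so actives lower network burst percentage.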 Summed up: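 Rat primary cortical neuron networks on 48-well MEA plates, DIV 13 or 15, treated acutely with compound (0.03-40 uM, at least three wells). Percent of spikes within network bursts compared between 40-min recordings before and during exposure at 37 C, expressed as percent change.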

The nature of assay [13]: CCTE_Shafer_MEA_acute_cross_correlation_HWHM: CCTE's Neural Acute Assay for Cross Correlation at Half Width at Half Maximum, Shafer Lab (AID 2284026).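 For outcome: spontaneous network firing of rat primary cortical neurons on multiwell microelectrode arrays.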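 Note: percent change per well from pre-dose baseline in spike cross-correlogram half width; hits are a decrease in cross-correlogram half width relative to DMSO.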 Summed up:
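Rat primary cortical neurons on 48-well MEA plates; 40-min baseline and 40-min post-exposure recordings at 37 C on DIV 13 or 15, compounds 0.03-40 uM. Spikes detected at 8x rms noise; percent change in cross-correlogram HWHM per well vs baseline.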

Assay [14] in a line: CCTE_Shafer_MEA_acute_synchrony_index: CCTE's Neural Acute Assay for Synchrony, Shafer Lab (AID 2284027).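 Note: network synchrony index of spontaneous spiking in primary rat cortical neurons on MEAs; fitted for loss of signal so actives lower synchrony relative to DMSO.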 Summed up: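 Primary rat cortical neurons on 48-well MEAs, dosed at 0.03–40 uM on DIV 13 or 15. Spikes are recorded for 40 min at 37C before and after exposure, and synchrony index (0–1) is expressed as percent change from baseline per well.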
A short description of assay [15]: CCTE_Harrill_HTTr_CellCount_MCF7: CCTE's Cell Proliferation Assessment for the High-Throughput Transcriptomics (HTTr) Platform, Harrill Lab (AID 2284012; active = hit-call score of the fitted dose curve at least 0.9, where 1 is the maximum;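 note: cells exposed to compound for six hours; intended direction is loss of nuclei count meaning fewer cells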). Summed up: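 MCF7 cells exposed 6 hours to an eight-point dilution series; Hoechst-stained nuclei counted by high-content imaging. Bidirectional curve fitting against DMSO baseline.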
Assay [16] has as its target Estrogen receptor (Homo sapiens) (UniProt P03372). Put plainly: CCTE_Deisenroth_AIME_96WELL_LUC_Active: CCTE's 96-well Estrogen Receptor Transactivation Assay with AIME metabolic competence (ERTA luciferase; metabolism positive), Deisenroth Lab (AID 2284023; active = hit-call score of the fitted dose curve at least 0.9, where 1 is the maximum). Summed up:
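Chemicals pre-incubated 2 h with alginate-immobilized phenobarbital/beta-naphthoflavone-induced male Sprague Dawley rat liver S9, then medium transferred to VM7Luc4E2 cells for 24 h luciferase read-out. 10-point series 0.002 - 200 uM; fitted relative to 17beta-estradiol.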

The target is the same in assay [17]. The assay can be described thus: CCTE_Deisenroth_AIME_96WELL_LUC_Inactive: CCTE's 96-well Estrogen Receptor Transactivation Assay without AIME metabolic competence (ERTA luciferase; metabolism negative), Deisenroth Lab (AID 2284025; active = hit-call score of the fitted dose curve at least 0.9, where 1 is the maximum). In a few lines: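 VM7Luc4E2 breast cells, luciferase read 24 h after dosing with medium pre-incubated 2 h on alginate-water lids (metabolism negative). 10-point series 0.002–200 uM, single technical replicate, n≥4; fit relative to 17beta-estradiol.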

Sequence of Estrogen receptor (Homo sapiens) (P03372 whole entry, looked up): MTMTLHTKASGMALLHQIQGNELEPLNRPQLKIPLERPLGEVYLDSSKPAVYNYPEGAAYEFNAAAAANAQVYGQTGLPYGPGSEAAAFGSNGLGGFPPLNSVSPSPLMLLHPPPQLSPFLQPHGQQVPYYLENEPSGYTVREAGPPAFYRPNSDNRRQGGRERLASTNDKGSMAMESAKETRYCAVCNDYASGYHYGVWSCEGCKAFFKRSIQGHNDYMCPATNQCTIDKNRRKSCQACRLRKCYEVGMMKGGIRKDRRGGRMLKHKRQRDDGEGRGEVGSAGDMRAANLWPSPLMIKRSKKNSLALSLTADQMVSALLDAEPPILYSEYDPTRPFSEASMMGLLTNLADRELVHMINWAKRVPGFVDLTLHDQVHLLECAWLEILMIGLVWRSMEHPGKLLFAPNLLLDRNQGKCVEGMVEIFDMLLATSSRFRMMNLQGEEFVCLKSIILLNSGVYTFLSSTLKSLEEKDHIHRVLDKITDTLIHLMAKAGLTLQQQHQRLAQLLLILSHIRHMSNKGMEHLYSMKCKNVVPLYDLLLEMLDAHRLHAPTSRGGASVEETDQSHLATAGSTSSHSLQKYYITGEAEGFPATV

As to `CN(C)CCO`, the result in [1], in assay [2], in [3], in assay [4], in [5] and in assay [6] was inactive. Further, the compound was classed as inactive in [7], in assay [8], in assay [9], in assay [10], in [11] and in assay [12]. Moreover, the call in assay [13] and in assay [14] was inactive.

As to `Cc1cc(-c2ccc(N)c(C)c2)ccc1N`, the result in assay [2], in assay [3] and in assay [15] was inactive.

Take `O=S(=O)(O)C(F)(F)C(F)(F)C(F)(F)C(F)(F)C(F)(F)C(F)(F)F`: the outcome in assay [2], in assay [3] and in assay [15] was inactive.

With `C=CC(N)=O`, the outcome in assay [1], in assay [2], in [3], in assay [15], in assay [4] and in assay [5] was inactive. Moreover, the compound was called inactive in [6], in assay [7], in assay [8], in assay [9], in assay [10] and in assay [11]. The compound was called inactive in [12], in [13] and in [14].

Take `CCOC(=O)C(O)(c1ccc(Cl)cc1)c1ccc(Cl)cc1`: the result in assay [2], in [3] and in assay [15] was inactive.

Take `Nn1cnnc1`: the outcome in assay [2], in assay [3] and in assay [15] was inactive.

Turning to `ClC1=C(Cl)[C@]2(Cl)[C@@H]3[C@@H]4C[C@@H]([C@H]5O[C@@H]45)[C@@H]3[C@@]1(Cl)C2(Cl)Cl`, the AC50 in assay [1] was 0.476 µM (active); in [4], 0.508 µM (active); in assay [6] it was 0.126 µM (active); in assay [9], 0.135 µM (active); in assay [10], 0.338 µM (active); in assay [11], 0.116 µM (active). For the same compound, the results for the AC50 in assay [12], in assay [13] and in assay [14] were 0.192 µM (active), 0.323 µM (active) and 0.117 µM (active), respectively. Besides, the outcome in assay [2], in assay [3], in [5], in assay [7] and in [8] was inactive.

As to `Cc1ccccc1CO[C@@H]1C[C@@]2(C(C)C)CC[C@]1(C)O2`, the outcome in [2] and in assay [3] was inactive.

With `Clc1ccc(C(c2ccccc2Cl)C(Cl)(Cl)Cl)cc1` (stereo not given), the result in [2], in assay [3] and in assay [15] was inactive.

With `Cc1cc(O)ccc1Cl`, the result in assay [2], in [3] and in assay [15] was inactive.

As to `Cc1cc2c3c(c1)C(c1ccccc1)=N[C@@H](NC(=O)c1ccncc1)C(=O)N3CC2`, the outcome in assay [2], in [3] and in [15] was inactive.

Turning to `C=CC(=O)NCNC(=O)C=C`, the outcome in assay [2] and in assay [3] was inactive.

Consider `Clc1ccc(Cl)cc1`, for which the result in assay [2] and in assay [3] was inactive.

With `O=C(NC(=O)c1cc(F)c(F)cc1Cl)Nc1cc(F)ccc1N1CCC(C(=O)O)CC1`, the outcome in assay [2] and in assay [3] was inactive.

On to `Cc1cccc(C)c1N`, for which the outcome in assay [2], in [3] and in assay [15] was inactive.

With `CCOP(=S)(OCC)SCSC(C)(C)C`, the result in [2], in [3] and in assay [15] was inactive.

Consider `c1cc2ccc3cccc4ccc(c1)c2c34`, for which the result in [2], in assay [3] and in assay [16] was inactive. In addition, the AC50 in [17] is 42.1 µM (active).

Take `Sc1ccccc1`: the result in assay [2], in [3] and in assay [15] was inactive.

In the case of `CC(C)C(=O)OCC(C)(C)C(OC(=O)C(C)C)C(C)C` (stereo not given), the compound was classed as inactive in assay [1], in [4], in assay [5], in [6], in assay [7] and in [8]. The compound was classed as inactive in assay [9], in assay [10], in assay [11], in assay [12], in assay [13] and in [14].

For the compound `CCCCCCCCOC(=O)c1ccccc1C(=O)OCCCCCCCC`, the outcome in [2], in assay [3], in assay [15] and in [16] was inactive. The AC50 in assay [17] is 2.22 µM (active).

As for `O=NN(c1ccccc1)c1ccccc1`, the outcome in [2] and in [3] was inactive.

In the case of `CCOCCOC(C)=O`, the outcome in [2], in assay [3] and in assay [15] was inactive.

For `C1CC2OC2CC1C1CO1` (stereo not given), the outcome in [2] and in [3] was inactive.

Take `Cc1ccccc1O`: the outcome in assay [2], in [3] and in assay [15] was inactive.

As for `Nc1ccc(-c2ccc(N)cc2)cc1`, the call in [1], in assay [4], in assay [5], in [6], in [7] and in assay [8] was inactive. Besides, the result in [9], in assay [10], in assay [11], in [12], in assay [13] and in assay [14] was inactive.

In the case of `CN(C)c1nc(=O)n(C2CCCCC2)c(=O)n1C`, the result in assay [2] and in assay [3] was inactive.

`Cc1ccc(O)c(C)c1`: the outcome in [2], in assay [3] and in [15] was inactive.

For the compound `CC1=C2C[C@H]3[C@@H](CC=C4C[C@@H](O)CC[C@@]43C)[C@@H]2CC[C@]12O[C@@H]1C[C@H](C)CN[C@H]1[C@H]2C`, the outcome in assay [2], in assay [3] and in [15] was inactive.

`CCCCCCOC(=O)c1ccccc1C(=O)OCCCCCC`: the result in assay [2], in assay [3] and in assay [15] was inactive.

Broadly, the AC50 is the concentration giving half of the maximal activity seen.
